Shown is part of a subset that was picked to be rich in hits.
KDM5B inhibitor: KDM5B demethylase inhibition; KDM5B demethylase, FDH-coupled NADH fluorescence (FDH is formaldehyde dehydrogenase); AID 1347165; 220,000 tested, 2.6% active; Q9UGL1; Potency, µM (highest dose often 57.7 µM), usual class: inhibitors; active = well fitted inhibition curve with a large enough effect; also: 0% is about no effect; nearly all actives have a fitted effect of over 70% in size
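KDM5BΔAP (200 nM final) in 50 mM HEPES pH 7.5, 0.01% Tween-20 was preincubated 10 min at RT with compound over a concentration range. Substrate mix (H3K4me3 12.5 µM, α-KG 25 µM, Fe²⁺, ascorbate, NAD⁺, FDH) was added, and NADH fluorescence change over 30 min gave dose-response curves.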
An asterisk follows results filed as active; i = inactive. Potency is read from the fitted curve at half-maximal effect.

SMILES	KDM5B inhibitor
COC(=O)C1=C(C(=O)OC)SC(=C(Cl)C(=S)NCc2ccccc2)S1	i
CC(C)OCCCNC(=O)Cn1ccc2ccc(Cl)cc21	i
COC(=O)CNC(=O)c1cc(-c2ccccc2OC)c2cccn2n1	i
O=C(NCc1nnc2cc(-c3nc(C4CC4)no3)ccn12)c1ccc(F)c(F)c1	28µM*
Cc1ccc(CN2CCC(Oc3ccc4ccccc4c3)(C(=O)O)CC2)o1	i
Clc1ccc(-c2cc3c(cn2)CN(Cc2ccncc2)CCN3)cc1	32µM*
Cn1cnnc1CC1CCN(C(=O)CN2CC(c3ccccc3)CC2=O)CC1 (stereo not given)	i
Cc1ccc(C(CNC(=O)c2cc(-c3ccc4c(c3)CCCC4)on2)N2CCN(C)CC2)o1 (stereo not given)	i
COc1ccc(-c2nc(C3CC3)nc3c2CCN(CCC(C)C)CC3)cc1	79µM*
COc1cccc([S+](=O)([O-])N2CCC3(C2)OC(=O)Nc2cnccc23)c1 (stereo not given)	i
COc1cccc(CNC(=O)c2c(C)noc2-c2ccccc2Cl)c1	i
Cc1nnc2n1CCC(NC(=O)c1cccn1C)CC2 (stereo not given)	20µM*
CS(=O)(=O)N1CCC(C2CCN(C(=O)c3ccc4c(c3)OCO4)C2)CC1 (stereo not given)	i
O=c1oc2ccccc2c(Sc2ccccc2)c1Sc1ccccc1	i
O=C(/C=C/N(c1ccccc1)c1ccccn1)C(F)(F)F	i
O=C(NCCc1ccccc1)Nc1ccc(Cl)cc1F	i
Cc1noc(C)c1-c1cc2c(cc(-c3ccccc3)n2C)c(-c2cccnc2)n1	i
O=C1CCCC2=C1C(c1ccccc1)CC(=O)N2c1ccccc1F (stereo not given)	i
O=C(Cc1ccc(F)cc1)NCCc1cnc[nH]1	i
Cc1cccc(-n2nnnc2C2(NC3CCCCC3)CCCC2)c1	i
Cc1ccc(C(NC(=O)Cc2cccs2)C(=O)Nc2ccc3c(c2)OCCO3)cc1 (stereo not given)	i
O=S(=O)(c1ccc(Br)cc1)N1CCN(c2ccc(Nc3ccccc3)nn2)CC1	i
Cc1nn2c(c1-c1ccccc1[S+](C)(=O)[O-])N(CCC(C)C)CCC2	22µM*
CN1CCC(N2C[C@@H]3C[C@H]2C(=O)N(Cc2ccc(OC(F)(F)F)cc2)c2ccccc2O3)CC1	i
Cn1nc(C2CCCN2)c2c(C(=O)NCc3ccc(F)cc3)cc(C3CC3)nc21 (stereo not given)	79µM*
SMILES	KDM5B inhibitor
O=C(Nc1ccc(Oc2ccccc2)cc1)O[C@@H]1CO[C@H]2[C@@H]1OC[C@@H]2NS(=O)(=O)c1ccc2ccccc2c1	22µM*
COCc1ccc2c(c1)c(OC(C)(C)C(=O)NC1CCOCC1)nn2Cc1cccnc1	i
CC(=O)c1cccc(OCc2ccc(C(N)=O)cc2)c1	i
CC(C)(C)C(=O)N[C@H]1CO[C@H]2[C@@H]1OC[C@@H]2Nc1nccc(-c2ccc(-c3ccccc3)cc2)n1	i
COc1ccc(CCc2nc3nccc(-c4ccc(F)cc4)n3n2)cc1OC	i
CCc1ccccc1-n1nc(-c2c(C)nc3scc(CC(=O)N4CCCC4)n3c2=O)cc1C	32µM*
CN1CCN(C(=O)c2ccnc(-c3nnc4ccc(N(C)C)nn34)c2)CC1	i
CN1C(=O)[C@@H]2C[C@@H](CN2Cc2ccc(OC(F)(F)F)cc2)Oc2ccccc21	i
CC(C)(C)CC(=O)Nc1cccc(C(=O)O)c1	i
O=C(O)C[C@@H]1CCN(C(=O)COc2ccccc2)C[C@@H]1CCN1CCCCC1	i
Cc1ccc(S(=O)(=O)c2cc3c(cc2NC(=O)COc2ccc(C)cc2C)n(C)c(=O)n3C)cc1	i
Cc1ccccc1NCC(=O)N1CCN(S(=O)(=O)c2ccc3ccccc3c2)CC1	i
Cc1ccc(-c2ccc(N)nc2)c2cccnc12	25µM*
CCc1ncc(C(=O)N2CCCC(CCc3cccc(C(F)(F)F)c3)C2)cn1 (stereo not given)	i
COc1cc(Br)c(/C=C(/C#N)C(=O)C(C)(C)C)cc1OC	i
CCNC(=O)Nc1ccc2c(c1)CN(Cc1ccccc1OC)C(=O)C(C)O2 (stereo not given)	28µM*
Cc1cc(CS(=O)(=O)CC(=O)NC2CC2)on1	i
CCC[C@H]1CN(C(=O)c2ccc3c(c2)nc(NCCOC)n3C)C[C@@H]1N	i
C[C@H]1CC(=O)[C@@]23COC4OC(c5ccoc5)CC41[C@@H]2CCCC31CO1 (stereo not given in full)	i
CCCC(=O)NC(C)C(=O)N1CCN(c2ccccn2)CC1 (stereo not given)	25µM*
O=S(=O)(Nc1cccc2cccnc12)c1ccc(F)c(F)c1F	i
Cc1c(-c2ccccc2)oc2c(C(=O)NCc3ccccc3CN(C)C)cccc2c1=O	i
CCC(=O)N1Cc2ccccc2CC2(CCN(CC3CCOCC3)C2)C1 (stereo not given)	i
O=C(Nc1ncc(Cc2cccc(C(F)(F)F)c2)s1)C1=Cc2ccccc2OC1	i
COc1ccc(C(=O)N2CCN(c3nc4cccnc4o3)CC2)cc1C#N	i
SMILES	KDM5B inhibitor
COC(=O)NC(C)c1nc(-c2cccnn2)no1 (stereo not given)	i
CCOC(=O)c1c(C)[nH]c(C(=O)C(C)Nc2cc(OC)ccc2OC)c1C (stereo not given)	i
N#CC1CCN(C(=O)c2nc(-c3ccccc3)c3ccccn23)CC1	35µM*
Cc1oc2cc(OCCN3CCN(C)CC3)ccc2c(=O)c1-c1ccc(Cl)cc1	i
CCCOC(=O)c1cc(-c2ccccc2)nc2ccccc12	i
O=C(NCCc1ccncc1)c1ccc(Cl)cc1Cl	i
Cc1nn2c(c1-c1ccccc1Oc1ccccc1)N(Cc1cccc(C#N)c1)CCC2	25µM*
Cc1ccc(C(=O)N[C@H]2CO[C@H]3[C@@H]2OC[C@@H]3Nc2nccc(C(C)(C)C)n2)cc1	i
Cc1cc(C(=O)NCC2CC2)c2c(C3CCNCC3)noc2n1	i
CN(C)c1ncc2c(n1)C(C)(C(=O)NCCOc1ccccc1)CCC2 (stereo not given)	32µM*
Cc1nn(CN2CCN(S(=O)(=O)c3cccc(Cl)c3Cl)CC2)c(=O)c2ccccc12	i
O=C(Nc1ccc(-c2nnc3n2CCCC3)cc1)C1CCC1	i
O=C(Nc1cccc2cccnc12)c1ccc(Cl)cc1Cl	i
COC(=O)c1ccc(C)c(NC(=O)Cc2ccc(OC)cc2OC)c1	i
Cc1oc2c(c(C)cc3o/c(=N/O)c4c(c32)CCCC4)c1C	i
c1ccc(CCNc2ncncc2-c2nc(-c3ccccc3)no2)cc1	35µM*
O=C(Nc1cccc2ccccc12)O[C@@H]1CO[C@H]2[C@@H]1OC[C@@H]2Nc1nccc(-c2cccc(F)c2)n1	i
Cc1sc(NC(=O)CC(C)(C)C)c(C#N)c1C	i
COc1ccc(-c2ccc3ncc(Nc4ccc(CN5CCN(C)CC5)cc4)n3n2)cn1	i
COc1ccccc1-c1cc(-c2cccs2)nc2c(C)noc12	35µM*
CC(NCCC(=O)N1CCN(c2ncccn2)CC1)c1ccc(Cl)cc1Cl (stereo not given)	i
COc1ccc(C(=O)c2cc3ccccc3o2)cc1OC	i
Cc1cc(C(F)(F)F)nc(CNC(=O)c2ccc3cccc(F)c3n2)n1	22µM*
O=C(Nc1oc2ccc(Cl)cc2c(=O)c1-c1ccccc1)c1ccco1	i

Bioassay records from PubChem BioAssay.
